Compound activity deposited in PubChem by National Center for Advancing Translational Sciences (NCATS).
D1 ag – agonists of human D1 dopamine receptor; P21728; HEK293 T-REx D1 cells, calcium flux, agonist mode; activation, % at 2 µM; 1% of 360,000 active; AID 504660; also: 0% is about no effect
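Agonism was scored from calcium flux recorded over 180 s (1 read/s) after pintool compound addition, following a 10-cycle baseline. Cells were inducible force-coupled HEK293 TREx D1, plated overnight at 30 C and loaded with no-wash calcium dye.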
D1 potentiator – potentiators of human D1 dopamine receptor. 0.036% of 360,000 active. HEK293 TREx D1 cells, calcium flux, dopamine EC20 potentiation. potentiation, % at 10 µM. AID 504651. P21728; in the data active = potentiation above about 30%; also: 0% is about no effect
TRHR PAM – TRH receptor (human) allosteric enhancement; TRHR cells, fluo-8 calcium fluorescence, EC20 TRH enhancement; enhancement, % at 2 µM; 0.66% of 360,000 active; AID 493056; in the data active = enhancement above about 30%; also: 0% is about no effect
Target sequence (P34981 whole entry, looked up): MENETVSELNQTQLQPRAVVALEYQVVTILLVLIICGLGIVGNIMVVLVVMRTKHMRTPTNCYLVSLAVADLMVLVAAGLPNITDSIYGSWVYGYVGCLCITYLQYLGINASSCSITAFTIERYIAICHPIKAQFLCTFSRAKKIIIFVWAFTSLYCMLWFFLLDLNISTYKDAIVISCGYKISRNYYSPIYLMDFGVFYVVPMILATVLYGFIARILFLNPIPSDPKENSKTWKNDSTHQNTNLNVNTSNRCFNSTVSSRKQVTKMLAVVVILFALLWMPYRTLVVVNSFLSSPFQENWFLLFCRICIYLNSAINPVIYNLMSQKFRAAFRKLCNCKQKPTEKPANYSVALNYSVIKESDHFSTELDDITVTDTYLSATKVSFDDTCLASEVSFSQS
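TRHR-expressing cells loaded with fluo-8 calcium dye were read kinetically (ex 480/em 530) during compound addition, then stimulated with an EC20 of TRH (10 nM final). Enhancement of the Gq-mediated intracellular calcium response was scored.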
TRHR ag – activates the human TRH receptor; 0.18% of 360,000 active; TRHR cells, calcium flux fluo-8, FDSS agonist mode; AID 493084; activation, % at 2 µM; P34981; also: 0% is about no effect
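TRHR-expressing cells, plated overnight in medium with 10% serum, were loaded with fluo-8 calcium dye at room temperature. After a 10 s baseline, library compound was pin-added and calcium release was recorded kinetically (ex 480/em 530) as agonist response.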
D1 antagonist – human D1 dopamine receptor antagonism; P21728; HEK293 TREx D1 cells, calcium flux, dopamine EC80; stronger effect = lower value; activity change, negative = inhibition, % at 10 µM; 3.2% of 360,000 active; AID 504652; in the data active = activity change below about -30%; also: % is scaled to controls: 0 for no effect and ±100 for the full control effect
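Compound effects on dopamine-evoked calcium signalling were measured in tetracycline-induced HEK293 Trex D1 cells. Dopamine at EC80 followed a 180 s compound pre-read, and fluorescence was tracked kinetically for 180 s more.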
Active calls of the source: *; ! = not confirmed by another sample. Most compounds without a hit are left out; they make up all but 4.6% or so of the library. Rule as the data show it, unless noted: active = activation above about 30%; inactive = the rest.

SMILES	D1 ag	D1 potentiator	TRHR PAM	TRHR ag	D1 antagonist
COc1ccc(-c2nc(NC(C)=O)sc2-c2ccccc2)cc1	3	-14	-5	-2	-32*
Cc1ccccc1CNC(=O)Nc1ccc(Cl)cc1	4	-6	6	0	-46*
CCCCCNS(=O)(=O)c1cc2c3c(c1)CCC(=O)N3CCC2	15	-10	9	0	-30*
O=C(NCCN1CCN(c2ccccc2)CC1)C1CCN(S(=O)(=O)N2CCOCC2)CC1	2	4	-3	0	-11
Nc1cnc(-c2ccccc2)nc1Cl	0	-5	-2	0	-39*
O=C(CCn1nnc2ccccc21)Nc1nnc(-c2ccccc2F)s1	5	-4	-4	0	-12
Cc1ccc(NC(=O)c2cc([N+](=O)[O-])ccc2N2CCOCC2)cc1C	1	-2	-2	-1	-30*
Cc1cc(NC(=O)c2ccc(-c3ccccc3F)o2)no1	6	-4	37*	0	10
C=Cc1ccc(Cn2c(C(=O)O)c(CNC3CCCCC3)c3ccc(OC)cc32)cc1	0	-4	-2	0	0
CC(C)C(=O)NC(=S)Nc1ccc(S(=O)(=O)NC2CCCCC2)cc1	11	-5	-2	1	-32*
COc1ccccc1-n1c(/C=C/c2c(C)n(C)c3ccccc23)nc2ccccc2c1=O	18	0	-20	6	2
COc1ccc2c(c1)CC(C(=O)NCCN1CCN(c3ccccc3F)CC1)CO2 (stereo unspecified)	1	-5	8	0	-40*
O=C(O)c1cc2cc(F)ccc2[nH]1	44*!	0	3	0	4
O=S(=O)(c1ccc2c(c1)OCCO2)N1CCN(S(=O)(=O)c2ccc(F)c(F)c2F)CC1	1	2	1	-1	9
O=C(NCCc1ccc(Cl)cc1)c1ccc(CS(=O)Cc2ccccc2Cl)o1 (stereo unspecified)	7	0	-1	0	-15
Cc1cccc(NC(=O)CCNS(=O)(=O)c2ccc3c(c2)CCCC(=O)N3)c1C	0	-4	-2	1	2
O=C(c1cc(F)cc(F)c1)N1CCC(c2nc(-c3ccc(S(=O)(=O)N4CCCC4)cc3)no2)CC1	-1	4	7	1	2
Cc1ccc(NC(=O)N2CCN3CCCCC3C2)cc1C (stereo unspecified)	-1	-2	0	0	-36*
Cc1cccc(-c2nc(NCCCN3CCOCC3)c3ccccc3n2)c1	50*	3	9	-1	-7
O=C(CSc1nc2c(c(=O)[nH]1)CCCC2)Nc1ccc(Br)cc1	-1	-2	6	-1	-3
CCC(=O)c1ccc(OCC(=O)NC2CCCC2)cc1	4	-8	-6	0	-8
COc1ccccc1-c1nc(-c2ccc(C)nc2OC)no1	6	-2	4	-1	-32*
Cn1nnnc1Sc1ncnc2scc(-c3ccc4c(=O)ccoc4c3)c12	1	8	1	0	22
COCCCNC(=S)N1CCCN(c2nc3c(C)c(C)ccc3cc2C#N)CC1	-1	-3	1	0	-42*
COc1ccc(-c2[nH]c(-c3ccc4c(c3)OCO4)nc2-c2ccccc2)cc1	3	-5	-8	-1	-76*
SMILES	D1 ag	D1 potentiator	TRHR PAM	TRHR ag	D1 antagonist
C=C1Cn2c(nnc2-c2ccc(Cl)cc2)S1	1	-10	-8	-2	-61*
Cc1c(NC(=O)C(C)OC(=O)COc2ccccc2)c(=O)n(-c2ccccc2)n1C (stereo unspecified)	2	0	-1	0	0
CC1=C(C(=O)OC(C)C)C(c2ccncc2)n2ncnc2N1 (stereo unspecified)	2	-2	9	0	-12
CN1C2CCC1CC(NC(=O)c1ccc(Cl)cc1)C2 (stereo unspecified)	30	3	4	3	-32*
CCC1Oc2ccccc2N(CC(=O)NCCC2=CCCCC2)C1=O (stereo unspecified)	6	-1	-1	-1	-34*
CCCc1nnc2n1N=C(c1ccc(OC)c(OC)c1)CS2	-1	6	34*	-1	8
